Test results: PubChem BioAssay AID1347415 (National Center for Advancing Translational Sciences (NCATS), 2020)
Results filed as inconclusive are left out. The source made the active and inactive calls. The call rests on the fitted dose curve; in most records, active means well fitted inhibition curve with a large enough effect; inconclusive means small, poorly fitted or top-dose-only effect; inactive means no such curve, though single readings can be large or run the other way.

Experiment: qHTS to identify inhibitors of the type 1 interferon - major histocompatibility complex class I in skeletal muscle: tertiary screen by RT-qPCR
Settings: C25cl48 human myoblasts, IFN-beta, HLA-B RT-qPCR, 24 h; series mostly up to 49.8 µM; activity change, negative = inhibition: at the top concentration
From the text: Assay Submitter (PI): Travis B. Kinder Ph.D. & James Inglese Ph.D. Assay Development and Screening Technology Laboratory (ADST) National Center for Advancing Translational Sciences (NCATS), Rockville, MD National Institute of Health (NIH), Bethesda, Maryland Idiopathic inflammatory myopathies, collectively referred to as myositis, are a group of rare autoimmune diseases characterized by skeletal muscle inflammation, weakness, and usually accompanied by systemic pathologies of the skin, lungs, or vasculature. Current immunosuppressive therapies and glucocorticoids are often not curative and are accompanied by harsh side effects, especially in children with juvenile myositis. We initiated a drug repurposing and development program to identify more targeted, less toxic therapeutics to treat myositis. Although its cause is not known, muscle from a subset of patients have an abundance of the inflammatory type 1 interferon (IFN) and a down-stream product major histocompatibility complex class I (MHC class I), which are both thought to contribute to damage and weakness. We conducted quantitative high throughput screening (qHTS) on 6,576 compounds (4,679 unique) through a series of cell-based assays to identify those that inhibit the IFN-stimulated expression of MHC class I in muscle precursor cells (myoblasts). The compound identification and evaluation strategy utilized a primary screen with reporter-tagged MHC class I in genome-engineered myoblasts, ATP content counter screen for viability, HLA-ABC immunofluorescence secondary screen, and HLA-B RT-qPCR tertiary screen. To determine if active compounds identified by qHTS in HLA-B HiBit reporter cells, and confirmed by HLA-ABC immunofluorescence, can inhibit the transcription of HLA-B mRNA, compounds were assayed by RT-qPCR. Briefly, 62 compounds identified from primary, counter, and secondary screening as inhibitory with minimal cytotoxicity were dispensed into 384-well plates using acoustic dispensing in a 6-point, 1:7 titration with a high final concentration of 10 uM. Normal immortalized human myoblasts C25cl48 were added to the plate with 4.0 ng/ml human IFN-beta for 24 hours, and cells were harvested and assayed by the Cells-to-Ct kit with TaqMan assays (Thermo Fisher).
PROTOCOL TABLE (as described by Inglese et al., 2007) SEQUENCE No. (e.g., 1, 2, 3, etc.); […] (e.g., Cells, Incubation, Reagent, etc.); VALUE; DESCRIPTION 0; Compounds; 150 nl; Follow-up compounds dispensed at 150 nl/well with Labcyte Echo 655 acoustic dispenser into one Corning white/clear bottom, high base TC 384-well plates (3765) 1a; Cells; 30 uL; Using a p200 manual pipette, seed 780 cells/well into 1 plate in 30 ul/well of iHSKM growth medium without dexamethasone into columns wells A1-A6. […]

Compound | Potency | activity change, negative = inhibition
OC1CCC(Oc2cccc3cnc(Nc4ccc5nc[nH]c5c4)nc23)CC1 (configuration not stated) | 0.654 µM (active) | –
COc1cccc2c1C(=O)c1c(O)c3c(c(O)c1C2=O)C[C@@](O)(/C(CO)=N/NC(=O)CCCCCN1C(=O)C=CC1=O)C[C@@H]3O[C@H]1C[C@H](N)[C@H](O)[C@H](C)O1 | 4.63 µM (active) | –
CCS(=O)(=O)N1CCN(c2ccc(Nc3ncc(C(N)=O)c(NC4CC4)n3)cc2)CC1 | 5.83 µM (active) | –
c1cc(Nc2cc(C3CC3)[nH]n2)nc(Nc2ccc3nc[nH]c3c2)n1 | 0.654 µM (active) | –
CN1CCN(Cc2ccc(NC(=O)Nc3ccc(Oc4cc(NC(=O)C5CC5)ncn4)cc3)cc2C(F)(F)F)CC1 | 0.146 µM (active) | –
C=C1C(=O)O[C@@H]2[C@H]3O[C@]3(C)CCC=C(C)CC[C@@H]12 | 16.4 µM (active) | –
CC(=O)OCC(=O)[C@@]12OC(C)(C)O[C@@H]1C[C@H]1[C@@H]3C[C@H](F)C4=CC(=O)C=C[C@]4(C)[C@@]3(F)[C@@H](O)C[C@@]12C | – | -29.4% (inactive)
O=C(Nc1nc2cccc(-c3ccc(CN4CCS(=O)(=O)CC4)cc3)n2n1)C1CC1 | 18.4 µM (active) | –
COc1ccc(-c2nc(N3CCOCC3)c3sc(CN(C)c4ncc(C(=O)NO)cn4)cc3n2)cn1 | 0.0232 µM (active) | –
CC(=O)c1ccc2c(c1)c1cc(C(C)=O)ccc1n2CCNC(C)C | 1.84 µM (active) | –
Cc1nc(Nc2n[nH]c3c2CN(C(=O)N[C@H](CN(C)C)c2ccccc2)C3(C)C)c2sccc2n1 | 1.84 µM (active) | –
Cc1ccc([N+](=O)[O-])cc1S(=O)(=O)N(C)/N=C/c1cnc2ccc(Br)cn12 | 0.232 µM (active) | –
O=C(/C=C/c1ccc(CN(CCO)CCc2c[nH]c3ccccc23)cc1)NO | 0.116 µM (active) | –
Cc1[nH]c2ccccc2c1CCNCc1ccc(/C=C/C(=O)NO)cc1 | 0.0292 µM (active) | –
CC(=O)c1cnc2ccc(-c3cc(Cl)c(O)c(Cl)c3)nc2c1NC1CCC(CN(C)C)CC1 (configuration not stated) | 0.116 µM (active) | –
C[C@]12C=CC(=O)C=C1CC[C@@H]1[C@@H]2[C@@H](O)C[C@@]2(C)[C@H]1CC[C@]2(O)C(=O)CO | – | -28.8% (inactive)
OCCCNc1cc(-c2ccnc(Nc3cccc(Cl)c3)n2)ccn1 | 0.116 µM (active) | –
NC(=O)c1cnc2[nH]ccc2c1NC1C2CC3C[C@H]1CC(O)(C3)C2 (some centres not stated) | 1.64 µM (active) | –
CC1=C(CO)C(=O)O[C@@H]([C@@H](C)[C@H]2CC[C@H]3[C@@H]4C[C@H]5O[C@]56[C@@H](O)C=CC(=O)[C@]6(C)[C@H]4CC[C@]23C)C1 | 1.3 µM (active) | –

Compound | Potency | activity change, negative = inhibition
C=CCNC1=C2C[C@@H](C)C[C@H](OC)[C@H](O)[C@@H](C)/C=C(\C)[C@H](OC(N)=O)[C@@H](OC)/C=C\C=C(/C)C(=O)NC(=CC1=O)C2=O | – | -32.6% (inactive)
C[C@@]12O[C@@H](C[C@]1(O)CO)n1c3ccccc3c3c4c(c5c6ccccc6n2c5c31)CNC4=O | 2.6 µM (active) | –
N#CCNC(=O)c1ccc(-c2ccnc(Nc3ccc(N4CCOCC4)cc3)n2)cc1 | 23.2 µM (active) | –
Cc1cc(O)c(-c2ccc([C@@H](C)CN(C)C)cc2)c2c1[nH]c(=O)c1sccc12 | 0.0519 µM (active) | –
CS[C@H]1SC[C@@H]2C(=O)N(C)[C@H](C(C)C)C(=O)OC[C@H](NC(=O)c3cnc4ccccc4n3)C(=O)N[C@H](C)C(=O)N(C)[C@H]1C(=O)N(C)[C@H](C(C)C)C(=O)OC[C@H](NC(=O)c1cnc3ccccc3n1)C(=O)N[C@H](C)C(=O)N2C | – | -135% (inactive)
C[C@H]1C[C@@H]2[C@H]([C@@H](O)C[C@@]3(C)[C@H]2CC[C@]3(O)C(=O)CO)[C@@]2(C)C=CC(=O)C=C12 | – | -18% (inactive)
CCN(CC)Cc1ccc2cc(COC(=O)Nc3ccc(C(=O)NO)cc3)ccc2c1 | 4.13 µM (active) | –
N#CC[C@H](C1CCCC1)n1cc(-c2ncnc3[nH]ccc23)cn1 | 1.64 µM (active) | –
N#CCC1(n2cc(-c3ncnc4[nH]ccc34)cn2)CN(C2CCN(C(=O)c3ccnc(C(F)(F)F)c3F)CC2)C1 | 3.68 µM (active) | –
NC(=O)Nc1sc(-c2ccc(F)cc2)cc1C(N)=O | 10.4 µM (active) | –
CN1CCN(c2cccc(Nc3nc4c(-c5ccc(S(C)(=O)=O)cc5)cccn4n3)c2)CC1 | 8.23 µM (active) | –
COc1cccc2c1C(=O)c1c(O)c3c(c(O)c1C2=O)C[C@@](O)(C(=O)CO)C[C@@H]3O[C@H]1C[C@H](N)[C@H](O)[C@H](C)O1 | 1.04 µM (active) | –
CC(C)C[C@H](NC(=O)[C@H](CCc1ccccc1)NC(=O)CN1CCOCC1)C(=O)N[C@@H](Cc1ccccc1)C(=O)N[C@@H](CC(C)C)C(=O)[C@@]1(C)CO1 | 1.84 µM (active) | –
Cc1ncsc1-c1ccc([C@H](C)NC(=O)[C@@H]2C[C@@H](O)CN2C(=O)[C@@H](NC(=O)COCCCOCCNC(=O)C[C@@H]2N=C(c3ccc(Cl)cc3)c3c(sc(C)c3C)-n3c(C)nnc32)C(C)(C)C)cc1 | – | -104% (inactive)
Cc1cc(Nc2nc(N[C@@H](C)c3ncc(F)cn3)ncc2Cl)n[nH]1 | 4.13 µM (active) | –
Cc1ccc(-c2ncn(-c3ccc(Nc4nccc(-c5cccc(N6CCOCC6)c5)n4)cc3)n2)cn1 | 1.46 µM (active) | –
Cc1ccc(NC(=O)NCc2ccc3c(c2)CN(C2CCC(=O)NC2=O)C3=O)cc1Cl (configuration not stated) | – | -1.86% (inactive)
Cc1cc(Nc2cc(NC(=O)c3c(Cl)cccc3Cl)ccn2)nc(N)n1 | 4.63 µM (active) | –
